RAD52 anneal inh: RAD52 DNA annealing inhibitors, primary screen, biochemical, FRET, single point, set 2; inhibition, % at 18.7 µM; AID 651710, 2012; 0.46% of 360,000 active; DNA repair protein RAD52 homolog (Homo sapiens), P43351; recombinant RAD52 DNA annealing, FRET fluorescence;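 active = every replicate showing at least 50% inhibition; inconclusive = mean inhibition at least 50% but not in every replicate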
CFTR F508del cor: F508del CFTR correction, initial screen, CFBE line, single point | CFBE cells, YFP halide quenching; stimulated with forskolin plus potentiator P3; % fluorescence drop versus neutral controls | AID 720511, 2013 | 0.36% of 350,000 active | activity (quench increase), % at 7.58 µM;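 active = mean added fluorescence quench of at least 8% versus neutral control, with both replicates also reaching 8%; inconclusive = only one of the mean or replicate conditions met; inactive = mean below 8% and not both replicates reaching 8%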;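 note: cells transiently co-express mutant CFTR-F508del with the halide-sensitive YFP; corrector assay measuring rescue of mutant channel to the surface after 24 h compound exposure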
RAD54 branch: inhibitors of human RAD54 branch migration, primary screen, biochemical, fluorescence, single point; DNA repair and recombination protein RAD54-like (Homo sapiens), Q92698; RAD54 Holliday junction branch migration, FAM/BHQ fluorescence; inhibition, % at 10.4 µM; 0.14% of 360,000 active; AID 602329, 2012;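 active = mean normalized replicate activity at least 40 and at least half of replicates scoring 40 or more; inconclusive = only one of the two criteria met; inactive = mean below 40 and under half of replicates reaching 40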;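 note: 0% = median of neutral control wells and 100% = median of positive control wells; inhibitors cause a drop in the FAM fluorescence signal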
Target sequence (Q92698 whole entry, looked up): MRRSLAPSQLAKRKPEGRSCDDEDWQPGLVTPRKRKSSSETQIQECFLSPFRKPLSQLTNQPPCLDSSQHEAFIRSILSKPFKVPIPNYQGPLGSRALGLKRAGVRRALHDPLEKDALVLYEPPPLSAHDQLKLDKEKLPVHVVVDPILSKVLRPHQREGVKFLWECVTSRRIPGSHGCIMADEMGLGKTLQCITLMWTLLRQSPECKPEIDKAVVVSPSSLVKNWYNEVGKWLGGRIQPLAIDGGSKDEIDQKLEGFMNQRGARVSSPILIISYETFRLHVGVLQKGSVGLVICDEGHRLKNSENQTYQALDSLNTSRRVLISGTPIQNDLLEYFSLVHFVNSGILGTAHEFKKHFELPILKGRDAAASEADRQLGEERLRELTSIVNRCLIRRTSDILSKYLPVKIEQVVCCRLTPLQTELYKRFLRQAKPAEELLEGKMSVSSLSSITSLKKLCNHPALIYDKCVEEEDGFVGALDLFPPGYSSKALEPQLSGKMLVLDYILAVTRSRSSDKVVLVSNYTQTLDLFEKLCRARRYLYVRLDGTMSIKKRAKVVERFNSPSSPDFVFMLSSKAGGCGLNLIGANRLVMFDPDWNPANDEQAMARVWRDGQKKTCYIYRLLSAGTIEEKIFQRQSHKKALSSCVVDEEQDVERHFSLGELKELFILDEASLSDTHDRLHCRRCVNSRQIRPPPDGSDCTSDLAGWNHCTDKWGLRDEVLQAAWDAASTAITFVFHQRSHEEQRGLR
LGR2 antag: inhibitors of bursicon-induced LGR2 CRE-luciferase signal, primary screen, cell-based, HEK293, CRE-luciferase reporter, bursicon stimulation. Drosophila bursicon receptor LGR2 (rickets). bursicon-stimulated, 4 h. inhibition, % at 9.99 µM. 0.35% of 380,000 active. AID 720647, 2013;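 active = drop in luminescence signal, shown as inhibition above about 50% in the replicate tests, limit read from the data, passing the limit was not always enough; inconclusive = probably only some replicates passing the limit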;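 note: agonist challenge used bursicon conditioned medium at about half maximal strength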
GSIS activator: GLuc luminescence reporter in INS-1E cells, primary screen for activators of glucose-dependent secretion of insulin; activation, % at 16.6 µM; 0.61% of 370,000 active; INS-1E GLuc reporter insulin secretion, 2-3 h;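 active = lowest replicate activation of at least 40%, so every replicate reaches that level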;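 note: 0% = median of neutral control wells and 100% = median of IBMX positive control wells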
EWS-Fli block: EWS/Fli-driven NR0B1 reporter inhibitors, primary screen, A673 cells, NR0B1 luciferase, luminescence, MLPCN library; 0.67% of 350,000 active; inhibition, % at 12.6 µM; viability-normalised;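 active = mean inhibition of at least 50% after viability correction, with every replicate also passing that limit; inconclusive = mean reaches 50% but only one of two replicates passes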;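 note: firefly luciferase signal divided by Alamar Blue viability fluorescence both relative to DMSO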
RAD52 DNA ctr: DNA-binding compounds via dye displacement, dose response, artefact control for RAD52 inhibitor project, biochemical, fluorescence polarization, cherry-pick | Salmon sperm DNA/acridine orange FP displacement | AID 652128, 2013 | shares compounds with RAD52 anneal inh | AC50, µM | 8% of 1,000 active;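 active = fitted half-maximal concentration for signal loss at or below twice the highest dose tested, in every separate run, actives reach about 64 µM in these data; inconclusive = runs disagree, or flat partial signal loss, or poor fit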
An asterisk follows results filed as active; i = inactive; ? = inconclusive; · = no result shown; ! = a repeat was not active. This is a sample that favours compounds with a hit; in the whole collection about 1.8% have one here.

SMILES | RAD52 anneal inh | CFTR F508del cor | RAD54 branch | LGR2 antag | GSIS activator | EWS-Fli block | RAD52 DNA ctr
CS(=O)(=O)N(CC(=O)N1CCCC1)c1ccc(F)cc1 | -9 | -3 | 3 | -5 | · | 1 | ·
Oc1ccc(C2CNCCc3c2cc(O)c(O)c3Cl)cc1 (stereo not drawn) | 52*! | -3 | -3 | 14 | 1 | -8 | i
Cc1nn(CC(=O)OCC(=O)NCCc2ccc(F)cc2)c(C)c1[N+](=O)[O-] | -15 | 1 | 10 | -2 | -6 | 3 | ·
CN(C)CCNC(=O)c1cccc2[nH]c(-c3ccncc3)nc12 | 50* | -1 | · | 0 | 5 | 14 | 52µM*
C[C@H]1CN([C@@H](C)CO)C(=O)Cc2cc(NC(=O)Cn3cnnn3)ccc2O[C@H]1CN(C)C(=O)NC1CCCCC1 | 1 | 1 | -2 | 6 | 1 | -8 | ·
CN(C)c1ccc(NC(=O)CN2CCC(NC(=O)C3CCCCC3)CC2)cc1 | 72* | -1 | · | -6 | -2 | -2 | i
C[C@@H]1CN([C@@H](C)CO)C(=O)c2cc(NC(=O)Cc3cn(C)c4ccccc34)ccc2O[C@H]1CN(C)Cc1ccc(C(=O)Nc2ccccc2N)cc1 | 33 | -1 | 3 | -20 | -3 | 29 | ·
COC(=O)[C@]1(Cc2ccccc2)N[C@H](CN(C)C(=O)NC(C)C)[C@@H]2C(=O)N(C)C(=O)[C@@H]21 | 1 | -2 | -7 | 9 | 13 | -2 | ·
Cc1cc(N2CCN(C)CC2)nc2ccc(NC(=S)N3CCCCCC3)cc12 | 52* | 0 | 18 | -25 | 19 | -2 | i
CN(C)CCCN(C(=O)/C=C/c1cccs1)c1nc2ccc(F)cc2s1 | 58* | -2 | 21 | 12 | -24 | 39 | i
Cc1cc(C)nc(SCCc2ccncc2)n1 | · | · | -3 | · | · | · | ·
Cc1ccc(NCCCn2cnc(C(=O)Nc3ccc(C)c(C)c3)n2)cc1C | 4 | 1 | -25 | 3 | 1 | -3 | ·
CN(c1ccc(C(=O)N2CCN(Cc3ccc4c(c3)OCO4)CC2)cc1)S(=O)(=O)c1ccccc1 | · | · | -6 | · | -27 | · | ·
NC1=NC[C@H](Cc2ccc(O)cc2)N1CCC12CC3CC(CC(C3)C1)C2 | 53* | 2 | 6 | · | · | 13 | i
CCN1CCN(Cc2ccc(NC(=O)c3ccc(C)c(NC(=O)c4cccc5[nH]ccc45)c3)cc2C(F)(F)F)CC1 | 89*! | 0 | 7 | 16 | 1 | 6 | i
CCn1nnc(NC(=O)c2cccnc2Cl)n1 | · | · | 0 | · | · | · | ·
CN(C)C=Nc1ccc2nc3c(cc2c1)[nH]c1ccccc13 | 96* | 3 | · | -80 | 17 | -109 | 23µM*
O=C(C1CCC1)N1C[C@@H]2[C@H](c3ccccc31)[C@@H](CO)N2C(=O)c1ccccc1 | -18 | -2 | -3 | 8 | 4 | -5 | ·
CN(C)CCNC(=O)c1cccc2nc3c(ccc4ccccc43)nc12 | 95* | 19* | · | 6 | -8 | 28 | 14µM*
N/C(=N\OS(=O)(=O)c1ccc(Cl)cc1)c1ccccn1 | -12 | 2 | · | -29 | -5 | -37 | ·
O=C(N/N=C/c1c[nH]c2ccccc12)c1ccc(Br)cc1 | -10 | -1 | 1 | -59 | -23 | -53 | ·
CCCS(=O)(=O)Nc1ccc(Nc2c3ccccc3nc3ccccc23)c(OC)c1 | 64* | 7 | · | -3 | -13 | 43 | ?
CN(C)CCNC(=O)c1ccccc1-c1ccccc1 | · | · | 10 | · | · | · | ·
O=C(C#Cc1cccc([N+](=O)[O-])c1)c1ccccc1 | · | · | -1 | · | · | · | ·
C/C=C/c1ccc([C@H]2[C@@H](CO)N(CC3CC3)[C@H]2CNS(C)(=O)=O)cc1 | · | -5 | -7 | -7 | -6 | 2 | ·
SMILES | RAD52 anneal inh | CFTR F508del cor | RAD54 branch | LGR2 antag | GSIS activator | EWS-Fli block | RAD52 DNA ctr
CC(C)N(C(=O)[C@H]1C[C@H](CC(=O)NCc2ccco2)C(=O)N2CCc3c([nH]c4cc(-c5ccco5)ccc34)[C@]12C)C(C)C | -28 | 1 | -1 | -6 | -18 | 6 | ·
CCN(CC)CCn1c2ccccc2c2n[nH]c(=S)nc21 | 73* | 2 | 24 | 2 | -9 | 4 | i
CCOC(=O)c1c(N)c(C#N)c2n1CCCCC2 | · | · | 3 | · | · | · | ·
O=C(CSc1nc2[nH]ncc2c(=O)[nH]1)Nc1nccs1 | -2 | 0 | · | -3 | 0 | -34 | ·
COc1ccc([C@H]2CC(=O)C=C(c3cccc4c3sc3ccccc34)C2)cc1OC | -6 | 1 | -11 | 3 | -4 | 11 | ·
Cc1ccc2nc(N(CCCN(C)C)C(=O)c3ccc(S(=O)(=O)N4CCCCCC4)cc3)sc2c1 | 61* | 0 | 3 | 8 | -48 | · | i
COc1ccc2nc(N(CCN(C)C)C(=O)c3ccc4ccccc4c3)sc2c1 | 54* | 1 | 9 | -3 | -12 | -3 | i
CCc1nc(N=C(N)N)nc2ccccc12 | 63* | 6 | · | · | 13 | 11 | i
COc1ccc(/C=N/Nc2cc(N3CCCC3)nc(N3CCCC3)n2)cc1 | 73* | 5 | 7 | 7 | 0 | 6 | i
COc1ccc(OC)c2sc(N(CCN(C)C)C(=O)/C=C/c3cccs3)nc12 | 101* | 0 | 90* | 8 | 15 | · | i
CN1CCN(c2ccc(NC(=O)c3ccc(-c4cccc([N+](=O)[O-])c4)o3)cc2)CC1 | 58* | 2 | · | 4 | -10 | -40 | i
COc1ccc(NC(=O)C2CCCN(c3cnccn3)C2)c(OC)c1 (stereo not drawn) | -6 | 1 | -5 | -2 | -5 | · | ·
Nc1ccccc1C(=O)/C=C/c1ccc2c(c1)OCO2 | -18 | -2 | -3 | -13 | 17 | -98 | ·
CN1CCN(c2ccc(CNC[C@H]3O[C@@H](n4cnc5c(=O)[nH]c(N)nc54)[C@H](O)[C@@H]3O)c(F)c2)CC1 | 82* | 5 | -5 | 1 | -2 | -1 | i
O=C(CSCc1nc2c(nnn2Cc2ccc(F)cc2)c(=O)[nH]1)Nc1c(Cl)cc(Cl)cc1Cl | 0 | -2 | · | · | · | 6 | ·
CCCC(=O)Nc1ccc2c(c1)C(=O)N(C)C[C@H](OC)[C@@H](C)CN(C(=O)c1cccnc1)[C@H](C)CO2 | -8 | -1 | -9 | -6 | 1 | 5 | ·

Compound activity (PubChem)
